Data published in PubChem BioAssay AID686978 (National Center for Advancing Translational Sciences (NCATS), 2013).
Among all 420,000 compounds or so, about 64,000 (15%) were called active. About 27% were inconclusive and are not listed. The call rests on the fitted dose curve; in most records, active means well fitted inhibition curve with a large enough effect; inconclusive means small, poorly fitted or top-dose-only effect; inactive means flat fitted curve, though single readings scatter. Not all results are given here. Where a call stands in place of a potency, no number is given.

Assay: qHTS for Inhibitors of human tyrosyl-DNA phosphodiesterase 1 (TDP1): qHTS in cells in absence of CPT; further: nearly all actives have a fitted effect of over 55% in size
Conditions: DT40 Tdp1-/- hTDP1 cells, no CPT, ATP luminescence, 48 h; activity change, negative = growth inhibition: at 46.2 µM (top of the series)
In short: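 Seeded 400 DT40-hTDP1 cells/well (vehicle DMSO, no 20 nM CPT); pinned compounds; ≥48 hr at 37 °C; CellTiter-Glo luminescence as viability measure.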
Potency means the concentration at half of the fitted maximal effect.

Question: For `CCOC(=O)NCc1ccc2c(c1)OCO2`, which Potency is on record?
Answer: Its Potency is “inactive”.

Question: Which Potency does the source give for `COc1ccc(C(=O)Nc2nc(-c3ccc(S(=O)(=O)N4CCOCC4)cc3)cs2)cc1` here?
Answer: Its Potency is 20.6 µM (active).

Question: For `O=C1/C(=C\c2ccc([N+](=O)[O-])cc2)CS(=O)(=O)C/C1=C/c1ccc([N+](=O)[O-])cc1`, which Potency is on record?
Answer: The Potency was 0.0231 µM (active).

Question: Which Potency does the source give for `Cc1ccccc1OCCOc1ccc([N+](=O)[O-])cc1/C=N/n1cnnc1` here?
Answer: Its Potency is 1.46 µM (active).

Question: Which Potency does the source give for `CC1CCCCN1Cc1c(O)ccc2c(=O)c(-c3cccc(Cl)c3)c(C(F)(F)F)oc12` (centres undefined) here?
Answer: The Potency was “inactive”.

Question: For `Cc1cccc(NC(=O)N2CCCCCC2)c1C`, which Potency is on record?
Answer: The Potency was “inactive”.

Question: For `CCCCc1nc2cc(C(=O)NCCc3cnn(C)c3)ccc2o1`, which Potency is on record?
Answer: The Potency was “inactive”.

Question: For `CCS(=O)(=O)N(C)[C@@H]1c2cc(C#N)ccc2OC(C)(C)[C@H]1O`, which Potency is on record?
Answer: Its Potency is “inactive”.

Question: Which Potency does the source give for `Cc1c(C(=O)c2cccc([N+](=O)[O-])c2)c2ccccn2c1CCC#N` here?
Answer: The Potency was “inactive”.

Question: With `O=C(NCc1ccccc1)C1c2ccccc2OCC(=O)N1CCCN1CCOCC1` (centres undefined) as the compound, how does the Potency read?
Answer: Its Potency is “inactive”.

Question: For `CC(NC(=O)COC(=O)c1cc(=O)[nH]c2ccccc12)c1ccccc1` (centres undefined), which Potency is on record?
Answer: The Potency was “inactive”.

Question: For `CCOc1ccc(-c2cc3nc(C4CCN(C(=O)OC(C)(C)C)CC4)c(C(=O)Nc4ccc(C(=O)OC)cc4)cn3n2)cc1`, which Potency is on record?
Answer: The Potency was “inactive”.

Question: For `Cc1csc(-c2nc3ccccc3n2C)n1`, which Potency is on record?
Answer: The Potency was 18.8 µM (active).

Question: With `CC(=O)Nc1cc(C(=O)N2CCc3c(Cl)cccc3C2)cc2ncn(CCc3ccccn3)c12` as the compound, how does the Potency read?
Answer: Its Potency is “inactive”.

Question: For `O=C(COC(=O)c1ncc(Cl)c(Cl)c1Cl)NCc1ccccc1`, which Potency is on record?
Answer: The Potency was “inactive”.

Question: With `COc1ccc(OC)c(C(O)c2nc3ccccc3n2C)c1` (centres undefined) as the compound, how does the Potency read?
Answer: The Potency was “inactive”.

Question: With `Cn1c(N2CCOCC2)c(C=O)c2ccccc21` as the compound, how does the Potency read?
Answer: The Potency was “inactive”.

Question: Which Potency does the source give for `Cc1nnc(SCCCCSc2nnc(C)c(=O)[nH]2)[nH]c1=O` here?
Answer: The Potency was “inactive”.

Question: With `CCOc1ccc(NC(=O)CN(C)C(=O)CCSc2ccc(F)cc2)cc1OCC` as the compound, how does the Potency read?
Answer: Its Potency is “inactive”.

Question: For `O=C(CNC(=O)c1ccccc1F)c1ccc(Br)cc1`, which Potency is on record?
Answer: The Potency was “inactive”.

Question: Which Potency does the source give for `COc1cccc(-n2c(N)cc(=O)nc2SCC(=O)Nc2cc(C)on2)c1` here?
Answer: Its Potency is “inactive”.

Question: For `OCC(O)C1OCOC(C(O)CO)C1O` (centres undefined), which Potency is on record?
Answer: Its Potency is “inactive”.

Question: For `CCOC(=O)N1CCC(N2Cc3cccc(C(=O)Nc4c(C)cccc4CC)c3C2=O)CC1`, which Potency is on record?
Answer: The Potency was 23.1 µM (active).

Question: With `CCCCNC(=O)C1(c2ccc(OC)cc2)CCOCC1` as the compound, how does the Potency read?
Answer: The Potency was “inactive”.

Question: With `COc1cccc(-c2nn(C)c3sc(C(=O)N4CCN(c5ccccc5)CC4)cc23)c1` as the compound, how does the Potency read?
Answer: The Potency was 23.1 µM (active).

Question: For `Cc1ccc(C(=O)NNC(=O)CSc2nnc3ccccn23)cc1`, which Potency is on record?
Answer: The Potency was “inactive”.

Question: Which Potency does the source give for `Cc1ccc(S(=O)(=O)NC2CCCCCC2)cc1` here?
Answer: The Potency was “inactive”.

Question: For `COC(=O)N(NC(=O)C(O)(C(C)C)C(C)C)c1ccccc1`, which Potency is on record?
Answer: Its Potency is “inactive”.

Question: With `NC(c1csc(NC(=O)Nc2cccc(C(F)(F)F)c2)n1)C1CCCCC1` (centres undefined) as the compound, how does the Potency read?
Answer: Its Potency is 20.6 µM (active).

Question: For `Nc1ccccc1C(=O)NC1CCCCNC1=O` (centres undefined), which Potency is on record?
Answer: The Potency was “inactive”.

Question: For `CC(=O)OC(C(=O)NC1CCCCC1)c1ccccc1` (centres undefined), which Potency is on record?
Answer: The Potency was “inactive”.

Question: For `O=C(COC(=O)CNC(=O)c1ccco1)Nc1ccc(F)cc1`, which Potency is on record?
Answer: Its Potency is “inactive”.

Question: Which Potency does the source give for `CCCCN1C(=O)/C(=C2/C=CC=CN2C)SC1=S` here?
Answer: Its Potency is “inactive”.

Question: Which Potency does the source give for `C#CCOc1ccc(/C=C2/C(=O)NN(c3ccccc3)C2=O)cc1OC` here?
Answer: The Potency was “inactive”.

Question: With `COc1cc(OC)cc(-c2c(-c3cccs3)c3cc(-c4ccc(OC)cc4F)ccc3n2C)c1` as the compound, how does the Potency read?
Answer: Its Potency is 14.6 µM (active).

Question: For `Cc1ccc(NC(=O)CSc2nc(=O)n(CCN(C)C)c3c2CCCC3)c(C)c1`, which Potency is on record?
Answer: The Potency was “inactive”.

Question: With `CCN(CC(=O)NCc1cccs1)C(=O)/C=C/c1ccc(C)cc1` as the compound, how does the Potency read?
Answer: Its Potency is “inactive”.

Question: With `COc1ccccc1C(=O)COC(=O)CSCC(=O)Nc1cc(C)on1` as the compound, how does the Potency read?
Answer: The Potency was “inactive”.

Question: With `COc1cc(OC)cc(C(=O)NNC(=O)Cc2cccs2)c1` as the compound, how does the Potency read?
Answer: Its Potency is “inactive”.

Question: For `CCCCc1nnc(NC(=O)CSc2nc(C)cc(=O)[nH]2)s1`, which Potency is on record?
Answer: Its Potency is “inactive”.

Question: For `Cc1ccc(N/N=C2\COC(C)(C)CC2=O)cc1`, which Potency is on record?
Answer: Its Potency is “inactive”.

Question: Which Potency does the source give for `Cc1nc2ccccc2c(=O)n1Cc1ccc([N+](=O)[O-])cc1` here?
Answer: Its Potency is “inactive”.

Question: With `C/C(=N/NC(=O)c1ccncc1)c1ccc2c(c1)OCO2` as the compound, how does the Potency read?
Answer: Its Potency is “inactive”.

Question: With `CC(C)OC(=O)C(C#N)c1nc2ccccc2nc1N1CCN(Cc2ccccc2)CC1` (centres undefined) as the compound, how does the Potency read?
Answer: The Potency was 23.1 µM (active).

Question: With `COc1ccc(CC(=O)Nc2ccccc2NC(=O)c2ccco2)cc1OC` as the compound, how does the Potency read?
Answer: Its Potency is “inactive”.

Question: For `CC(C)(C)c1ccc(C(=O)C[n+]2cccc3cc(Cl)ccc32)cc1`, which Potency is on record?
Answer: Its Potency is 4.47 µM (active).

Question: For `CCc1ccc(CNC(=O)c2cc3c(=O)n(CC)c4ccccc4c3s2)cc1`, which Potency is on record?
Answer: Its Potency is 29.1 µM (active).

Question: With `CCOC(=O)c1c(NC(=O)CN2C(=O)NC3(CCC(C)CC3)C2=O)sc(C)c1CC` (centres undefined) as the compound, how does the Potency read?
Answer: Its Potency is “inactive”.

Question: For `CCOC(=O)N1CCC(Nc2c(NCCCN3CCN(c4ccc(OC)cc4)CC3)c(=O)c2=O)CC1`, which Potency is on record?
Answer: Its Potency is “inactive”.

Question: With `CCN([C@H](CO)C(C)C)S(=O)(=O)c1ccccc1Br` as the compound, how does the Potency read?
Answer: Its Potency is “inactive”.

Question: For `Cc1ccccc1NC(=O)C1CCCN(C(=O)NCc2ccccc2)C1` (centres undefined), which Potency is on record?
Answer: The Potency was “inactive”.

Question: For `CCOC(=O)N/N=C1\CC(C)S(=O)(=O)c2ccc(Cl)cc21` (centres undefined), which Potency is on record?
Answer: Its Potency is “inactive”.

Question: For `CCCc1nc2c(c(=O)c3ccccc3n2C)c(=O)n1C1CCCCCC1`, which Potency is on record?
Answer: Its Potency is 16.4 µM (active).

Question: For `CN1CC(=O)N=C1N`, which Potency is on record?
Answer: Its Potency is “inactive”.

Question: For `COc1ccc(Oc2ncc3nc(C)c(=O)n(-c4ccccc4)c3n2)cc1`, which Potency is on record?
Answer: Its Potency is “inactive”.

Question: For `Fc1ccccc1CNC(=S)Nc1ccc(Cl)cc1`, which Potency is on record?
Answer: The Potency was 20.6 µM (active).

Question: With `CCOc1ccc(-n2c(O)c(/C=N/c3ccnn3Cc3ccncc3)c3ccccc3c2=O)cc1` as the compound, how does the Potency read?
Answer: Its Potency is “inactive”.

Question: For `COc1cc(C2/C(=C(\O)c3ccc4c(c3)CC(C)O4)C(=O)C(=O)N2Cc2ccco2)ccc1O` (centres undefined), which Potency is on record?
Answer: Its Potency is “inactive”.

Question: For `O=C(NCCO)C(=O)NCC(c1ccc2c(c1)OCO2)N1CCN(c2ccc(F)cc2)CC1` (centres undefined), which Potency is on record?
Answer: The Potency was “inactive”.

Question: With `O=C(NC1CC1)C1=C[C@H](c2coc3ccccc3c2=O)C[C@H](OCCCCO)O1` as the compound, how does the Potency read?
Answer: Its Potency is “inactive”.

Question: For `COC(=O)C1(CCSC)NC(c2ccc(OC)cc2OC)C2C(=O)N(c3cccc(C(C)=O)c3)C(=O)C21` (centres undefined), which Potency is on record?
Answer: Its Potency is “inactive”.

Question: Which Potency does the source give for `CC1CCCC(C)N1C(=O)CSc1nnnn1C1CCCC1` (centres undefined) here?
Answer: Its Potency is “inactive”.

Question: With `O=C(CSc1nnc(-c2ccc([N+](=O)[O-])cc2)o1)Nc1ccccn1` as the compound, how does the Potency read?
Answer: Its Potency is “inactive”.

Question: Which Potency does the source give for `CCc1cccc2c(=O)c(C(=O)NCCCOC)c[nH]c12` here?
Answer: Its Potency is “inactive”.
